# Measurements from PubChem BioAssay (EPA / NIEHS).
# Records with an inconclusive call do not appear. Activity calls are given as the source filed them. The calls were made as follows: active = hit-call score of the fitted dose curve at least 0.9, where 1 is the maximum; inconclusive = response in the unintended direction; inactive = score below 0.9.
# Columns and labels:
# [1] = target: human RAR-related Orphan Receptor gamma (RORg), RORC (gene 6097) (UniProt P51449); assay: ATG_RORg_TRANS: Attagene TRANS-FACTORIAL HepG2 Assay for human RAR-related Orphan Receptor gamma (RORg) (AID 2283011)
# human RAR-related Orphan Receptor gamma (RORg), RORC (gene 6097), sequence (P51449 whole entry, looked up, the tested form may be a part): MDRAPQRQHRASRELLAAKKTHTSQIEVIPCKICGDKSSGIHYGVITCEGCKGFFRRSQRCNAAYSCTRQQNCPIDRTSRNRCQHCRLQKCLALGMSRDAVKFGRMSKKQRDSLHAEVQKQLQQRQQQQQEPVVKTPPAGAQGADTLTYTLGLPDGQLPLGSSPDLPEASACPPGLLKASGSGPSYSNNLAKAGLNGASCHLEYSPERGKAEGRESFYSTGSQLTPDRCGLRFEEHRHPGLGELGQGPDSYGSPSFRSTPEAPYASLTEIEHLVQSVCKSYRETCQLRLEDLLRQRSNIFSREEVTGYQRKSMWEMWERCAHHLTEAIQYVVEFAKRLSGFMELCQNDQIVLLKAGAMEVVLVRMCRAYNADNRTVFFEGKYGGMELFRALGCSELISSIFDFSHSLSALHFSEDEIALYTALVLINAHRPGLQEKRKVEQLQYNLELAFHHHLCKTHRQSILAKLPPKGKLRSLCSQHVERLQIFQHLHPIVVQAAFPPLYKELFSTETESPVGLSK
# Method in brief: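 HepG2 cells transiently transfected with GAL4-UAS reporter units and chimeric RORg-Gal4 construct; after 24 h chemical exposure, reporter mRNA measured by RT-PCR with fluorescent capillary electrophoresis, gain of signal fitted against DMSO.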
# [2] = target: Retinoic acid receptor RXR-alpha (Homo sapiens) (UniProt P19793); assay: ATG_RXRa_TRANS: Attagene TRANS-FACTORIAL HepG2 Assay for human Retinoid X Receptor alpha (RXRa) (AID 2283012)
# Retinoic acid receptor RXR-alpha (Homo sapiens), sequence (P19793 whole entry, looked up, the tested form may be a part): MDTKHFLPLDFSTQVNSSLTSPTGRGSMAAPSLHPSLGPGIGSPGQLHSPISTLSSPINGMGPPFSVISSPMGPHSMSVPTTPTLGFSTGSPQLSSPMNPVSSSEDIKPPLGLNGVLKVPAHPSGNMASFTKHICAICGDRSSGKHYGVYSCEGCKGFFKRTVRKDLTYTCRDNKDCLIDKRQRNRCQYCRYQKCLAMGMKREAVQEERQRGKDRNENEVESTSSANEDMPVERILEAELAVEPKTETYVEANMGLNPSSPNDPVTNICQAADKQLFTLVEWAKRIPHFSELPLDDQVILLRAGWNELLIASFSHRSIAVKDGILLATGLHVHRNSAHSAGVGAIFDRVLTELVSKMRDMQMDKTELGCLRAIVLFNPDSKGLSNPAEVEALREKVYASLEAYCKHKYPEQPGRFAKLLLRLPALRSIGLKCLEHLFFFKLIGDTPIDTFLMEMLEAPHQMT
# Method in brief: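 TRANS format reporting activity of exogenous RXRa-Gal4 chimera in transiently transfected HepG2, 24 h exposure. Reporter transcripts quantified by RT-PCR with capillary electrophoresis, with gain of signal scored relative to DMSO.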
# [3] = target: human Retinoid X Receptor beta (RXRb), RXRB (gene 6257) (UniProt P28702); assay: ATG_RXRb_TRANS: Attagene TRANS-FACTORIAL HepG2 Assay for human Retinoid X Receptor beta (RXRb) (AID 2283013)
# human Retinoid X Receptor beta (RXRb), RXRB (gene 6257), sequence (P28702 whole entry, looked up, the tested form may be a part): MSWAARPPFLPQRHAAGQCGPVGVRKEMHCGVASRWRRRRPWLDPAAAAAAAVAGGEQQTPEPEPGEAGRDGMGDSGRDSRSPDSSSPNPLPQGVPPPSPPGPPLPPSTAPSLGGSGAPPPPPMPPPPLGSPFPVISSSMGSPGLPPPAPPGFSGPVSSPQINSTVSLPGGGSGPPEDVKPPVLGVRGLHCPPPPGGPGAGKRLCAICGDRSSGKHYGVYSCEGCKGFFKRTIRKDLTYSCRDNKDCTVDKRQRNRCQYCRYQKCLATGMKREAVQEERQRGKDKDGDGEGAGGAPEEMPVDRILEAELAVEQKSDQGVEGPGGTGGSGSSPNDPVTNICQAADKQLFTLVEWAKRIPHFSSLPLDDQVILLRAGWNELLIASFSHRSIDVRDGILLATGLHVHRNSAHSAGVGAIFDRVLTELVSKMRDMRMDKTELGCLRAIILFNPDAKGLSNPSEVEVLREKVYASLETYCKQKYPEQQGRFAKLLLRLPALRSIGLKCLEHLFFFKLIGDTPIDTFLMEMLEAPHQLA
# Method in brief: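 Readout is reporter transcript induction after 24 h dosing. It is measured by RT-PCR of total RNA followed by fluorescent capillary electrophoresis. HepG2 liver cells carry transfected multiple reporter units driven by an exogenous RXRb-Gal4 fusion; activity is relative to DMSO.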
# [4] = target: human Thyroid Receptor alpha (THRa1), THRA (gene 7067) (UniProt P10827); assay: ATG_THRa1_TRANS: Attagene TRANS-FACTORIAL HepG2 Assay for human Thyroid Receptor alpha (THRa1) (AID 2283014)
# human Thyroid Receptor alpha (THRa1), THRA (gene 7067), sequence (P10827 whole entry, looked up, the tested form may be a part): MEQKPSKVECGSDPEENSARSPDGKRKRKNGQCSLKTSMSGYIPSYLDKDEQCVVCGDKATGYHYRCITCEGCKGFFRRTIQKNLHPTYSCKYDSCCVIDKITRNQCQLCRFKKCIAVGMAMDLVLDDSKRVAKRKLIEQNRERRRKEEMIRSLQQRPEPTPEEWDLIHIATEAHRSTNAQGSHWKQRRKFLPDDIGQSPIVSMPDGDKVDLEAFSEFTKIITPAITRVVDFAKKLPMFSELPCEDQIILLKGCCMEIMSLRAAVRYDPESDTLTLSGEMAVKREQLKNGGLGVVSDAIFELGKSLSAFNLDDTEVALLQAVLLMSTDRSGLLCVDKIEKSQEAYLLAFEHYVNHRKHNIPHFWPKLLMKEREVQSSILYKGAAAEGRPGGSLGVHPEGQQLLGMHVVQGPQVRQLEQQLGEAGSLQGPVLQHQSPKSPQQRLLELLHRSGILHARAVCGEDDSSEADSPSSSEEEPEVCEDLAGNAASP
# Method in brief: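 HepG2 cells transiently transfected with chimeric NR-Gal4 and GAL4-UAS reporter units, dosed 24 h. Reporter mRNA quantified by RT-PCR, fluorescent labeling, HpaI digestion and capillary electrophoresis; gain-of-signal fit versus DMSO.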
# [5] = target: human Vitamin D Receptor (VDR), VDR (gene 7421) (UniProt P11473); assay: ATG_VDR_TRANS: Attagene TRANS-FACTORIAL HepG2 Assay for human Vitamin D Receptor (VDR) (AID 2283022)
# human Vitamin D Receptor (VDR), VDR (gene 7421), sequence (P11473 whole entry, looked up, the tested form may be a part): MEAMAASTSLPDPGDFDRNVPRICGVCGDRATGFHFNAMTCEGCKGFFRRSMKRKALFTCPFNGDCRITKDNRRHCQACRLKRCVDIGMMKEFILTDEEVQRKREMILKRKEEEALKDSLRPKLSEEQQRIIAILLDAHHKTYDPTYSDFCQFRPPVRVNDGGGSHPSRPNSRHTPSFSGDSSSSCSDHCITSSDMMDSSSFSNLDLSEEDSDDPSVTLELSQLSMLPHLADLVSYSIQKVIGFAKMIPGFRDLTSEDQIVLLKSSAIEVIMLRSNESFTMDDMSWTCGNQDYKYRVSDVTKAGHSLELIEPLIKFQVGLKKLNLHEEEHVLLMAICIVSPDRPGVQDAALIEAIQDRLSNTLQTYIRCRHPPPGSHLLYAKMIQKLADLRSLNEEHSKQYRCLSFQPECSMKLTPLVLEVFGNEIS
# Method in brief: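 HepG2 cells were transiently transfected with GAL4-UAS reporter units and a chimeric VDR-Gal4 construct, then dosed for 24 hours. Reporter mRNA was quantified by RT-PCR, fluorescent labeling, HpaI digestion and capillary electrophoresis; gain of signal analysed vs DMSO.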
structure (smiles),measurement,setting,value
CCCCCCCCCCCCCCCCCC#N,outcome,[1],inactive
same,outcome,[2],inactive
CC1=CC[C@H]2C[C@@H]1C2(C)C,outcome,[1],inactive
same,outcome,[2],inactive
Nc1cccc(C(F)(F)F)c1,outcome,[1],inactive
Cc1cccc(N)n1,outcome,[1],inactive
same,outcome,[2],inactive
c1ccc(CCCc2ccncc2)cc1,outcome,[1],inactive
same,outcome,[2],inactive
same,outcome,[3],inactive
same,outcome,[4],inactive
CC1=CC[C@H](C(C)C)C=C1,outcome,[1],inactive
same,outcome,[2],inactive
same,AC50,[3],40.2 µM (active)
C=C(C)[C@H]1CC=C(C)CC1,outcome,[1],inactive
same,outcome,[2],inactive
same,outcome,[3],inactive
CC(=O)OCC(=O)[C@@]12N=C(C)O[C@@H]1C[C@H]1[C@@H]3CCC4=CC(=O)C=C[C@]4(C)[C@H]3[C@@H](O)C[C@@]12C,outcome,[1],inactive
same,AC50,[2],16.7 µM (active)
same,AC50,[3],1.62 µM (active)
same,outcome,[4],inactive
OCCCS,outcome,[1],inactive
same,outcome,[2],inactive
same,outcome,[3],inactive
OCCNCc1ccccc1,outcome,[1],inactive
same,outcome,[2],inactive
SCCc1cnccn1,outcome,[1],inactive
same,outcome,[2],inactive
CC1(C)[C@H]2CC[C@]1(C)C(=O)C2,outcome,[1],inactive
same,outcome,[2],inactive
CC(=O)c1ccc[nH]1,outcome,[1],inactive
same,outcome,[2],inactive
same,outcome,[3],inactive
same,outcome,[4],inactive
C[C@]12CCC(=O)C=C1CC[C@@H]1[C@@H]2C(=O)C[C@@]2(C)[C@H]1CC[C@]2(O)C(=O)CO,outcome,[1],inactive
same,outcome,[2],inactive
same,outcome,[3],inactive
Cc1ccc(OC(=O)CC(C)C)cc1,outcome,[1],inactive
same,outcome,[2],inactive
same,outcome,[3],inactive
same,outcome,[4],inactive
C=C(C)CCO,outcome,[1],inactive
same,outcome,[2],inactive
same,AC50,[3],63.9 µM (active)
same,outcome,[4],inactive
CC(=O)Oc1ccc(C(C)=O)cc1,outcome,[1],inactive
same,outcome,[2],inactive
same,outcome,[5],inactive
CCOC(=O)[C@H](C)O,outcome,[1],inactive
same,outcome,[2],inactive
same,outcome,[3],inactive
same,outcome,[5],inactive
CNC(=S)N(C)C,outcome,[1],inactive
same,outcome,[2],inactive
same,outcome,[3],inactive
same,outcome,[5],inactive
CCC(C)C=O (centres undefined),outcome,[1],inactive
same,outcome,[2],inactive
same,outcome,[5],inactive
CCCCCCCCCCc1ccccc1,outcome,[1],inactive
same,outcome,[2],inactive
same,AC50,[3],49.1 µM (active)
same,outcome,[4],inactive
same,outcome,[5],inactive
O=C1CCCCCN1SSN1CCCCCC1=O,outcome,[1],inactive
same,outcome,[2],inactive
same,outcome,[3],inactive
same,outcome,[4],inactive
same,outcome,[5],inactive
C=CC(=O)OCCOC(=O)C=C,outcome,[1],inactive
same,outcome,[2],inactive
same,outcome,[3],inactive
same,AC50,[4],26.9 µM (active)
same,outcome,[5],inactive
NC(=O)NNC(N)=O,outcome,[1],inactive
same,outcome,[2],inactive
same,outcome,[4],inactive
same,outcome,[5],inactive
CC(C)(C)c1ccc(N)cc1,outcome,[1],inactive
same,outcome,[2],inactive
same,outcome,[3],inactive
same,outcome,[5],inactive
C=C[Si](C)(C)O[Si](C)(C)C=C,outcome,[1],inactive
same,outcome,[2],inactive
same,outcome,[4],inactive
same,outcome,[5],inactive
CC(C)(C)C(=O)CCc1ccc(Cl)cc1,outcome,[1],inactive
same,outcome,[2],inactive
same,outcome,[3],inactive
same,outcome,[4],inactive
same,outcome,[5],inactive
CO[Si](CCC1CCC2OC2C1)(OC)OC (centres undefined),outcome,[1],inactive
same,outcome,[2],inactive
same,outcome,[4],inactive
Cc1cccc(C(=O)O)c1,outcome,[1],inactive
same,outcome,[2],inactive
same,outcome,[3],inactive
same,outcome,[4],inactive
same,outcome,[5],inactive
